We go through 13 sequences from article PMC8384837, “Expanding the binding specificity for RNA recognition by a PUF domain”.

Residue numbers refer to the chain shown, from its start.

Holding throughout (experiment): yeast three-hybrid, YBZ-1, SC-Leu-His + 0.5 mM 3-AT, 4 days
Details in all cases: tags: N-Gal4 AD-HA kept; label: inside an RPR1-promoter hybrid RNA with tandem MS2 sites; ssRNA

The target in one assay is PUM1 PUF domain R3-PWG (Homo sapiens, UniProt Q14671 828-1176, C935P;R936W;Q939G). The method, boiled down:
(§1)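 The interaction score is the log change in variant frequency from input to selection. Scores were computed in log2 with a pseudocount of 1 for absent variants, using Illumina sequencing of PCR-amplified repeat regions. The input came from four days on SC-Leu and the selection from four days on SC-Leu-His + 0.5 mM 3-AT. The cells were strain YBZ-1 (LexA–MS2 coat fusion, HIS3 reporter) co-expressing Pumilio-1 PUF domain libraries and matching RNA elements from a centromeric plasmid.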

The target in another assay is PUM1 PUF domain R3-TRA (Homo sapiens, UniProt Q14671 828-1176, C935T;Q939A). The method, boiled down:
as §1

A further assay addresses PUM1 PUF domain R3-AWG (Homo sapiens, UniProt Q14671 828-1176, C935A;R936W;Q939G). The method, boiled down: as §1
The target of another assay is PUM1 PUF domain R4-GRG (Homo sapiens, UniProt Q14671 828-1176, N971G;H972R;Q975G). An outline of the steps:
as §1

The target of a further assay is PUM1 PUF domain R8-NFV (Homo sapiens, UniProt Q14671 828-1176, Y1123F;Q1126V). An outline of the steps: as §1
In the next assay the target is PUM1 PUF domain R8-RFC (Homo sapiens, UniProt Q14671 828-1176, N1122R;Y1123F;Q1126C). An outline of the steps:
as §1

The target in the next assay is T1, PUM1 PUF domain R6-GRQ (Homo sapiens, UniProt Q14671 828-1176, N1043G;Y1044R).
T1 sequence: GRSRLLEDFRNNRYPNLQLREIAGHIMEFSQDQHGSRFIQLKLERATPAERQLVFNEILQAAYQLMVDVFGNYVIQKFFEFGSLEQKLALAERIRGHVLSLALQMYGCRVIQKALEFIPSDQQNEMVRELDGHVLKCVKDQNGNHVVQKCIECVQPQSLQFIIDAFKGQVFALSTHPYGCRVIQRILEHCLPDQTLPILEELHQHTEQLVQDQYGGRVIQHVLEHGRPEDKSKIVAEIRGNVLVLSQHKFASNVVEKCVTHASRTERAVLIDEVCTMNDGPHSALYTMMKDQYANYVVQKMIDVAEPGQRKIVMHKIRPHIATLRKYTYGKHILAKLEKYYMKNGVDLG
An outline of the steps:
as §1

The next assay concerns the target T2, PUM1 PUF domain R6-AYM (Homo sapiens, UniProt Q14671 828-1176, N1043A;Q1047M).
T2 sequence: T1 sequence with G216A, R217Y, Q220M
The method, boiled down: as §1

The target in a further assay is PUM1 PUF domain R8-KWH (Homo sapiens, UniProt Q14671 828-1176, N1122K;Y1123W;Q1126H). The method, boiled down:
as §1

The target in another assay is PUM1 PUF domain R3-APM (Homo sapiens, UniProt Q14671 828-1176, C935A;R936P;Q939M). The method, boiled down: as §1
A further assay deals with PUM1 PUF domain R4-CPN (Homo sapiens, UniProt Q14671 828-1176, N971C;H972P;Q975N). The method, boiled down:
as §1

For the next assay, the target named is PUM1 PUF domain R5-RRC (Homo sapiens, UniProt Q14671 828-1176, C1007R;Q1011C). An outline of the steps:
as §1

A further assay concerns the target PUM1 PUF domain R5-MGR (Homo sapiens, UniProt Q14671 828-1176, C1007M;R1008G;Q1011R). An outline of the steps: as §1
The target in another assay is PUM1 PUF domain R3-RAH (Homo sapiens, UniProt Q14671 828-1176, C935R;R936A;Q939H). The method, boiled down: as §1
A further assay concerns the target PUM1 PUF domain R5-SGS (Homo sapiens, UniProt Q14671 828-1176, C1007S;R1008G;Q1011S). The method, boiled down:
as §1

Another assay concerns the target PUM1 PUF domain R1-KYI (Homo sapiens, UniProt Q14671 828-1176, S863K;R864Y;Q867I). The method, boiled down:
as §1

The target of the next assay is PUM1 PUF domain R1-MYR (Homo sapiens, UniProt Q14671 828-1176, S863M;R864Y;Q867R). An outline of the steps:
as §1

The target in a further assay is PUM1 PUF domain R7-LNA (Homo sapiens, UniProt Q14671 828-1176, S1079L;E1083A). The method, boiled down:
as §1

The target of another assay is PUM1 PUF domain R7-GGR (Homo sapiens, UniProt Q14671 828-1176, S1079G;N1080G;E1083R). The method, boiled down:
as §1

The next assay concerns the target T3, PUM1 PUF domain R6-GFE (Homo sapiens, UniProt Q14671 828-1176, N1043G;Y1044F;Q1047E).
T3 sequence: T1 sequence with R217F, Q220E
The method, boiled down: as §1

On to “GGCUAGAACUAGUGGAUCCCCCGGCGCCCGGCGGCUCGAGCCCGGGUAAGUGUAAGUAGUCUGCAUGCCGCCGGGCGCCAUGCCUGCAGGUCGACUCUAGAAAACAUG”, for which the binding signal is 2.38 log2 enrichment (interaction score) with PUM1 PUF domain R3-PWG, 0.89 log2 enrichment (interaction score) in the assay with PUM1 PUF domain R3-TRA and 0.66 log2 enrichment (interaction score) in the assay with PUM1 PUF domain R3-AWG.

Turning to “GGCUAGAACUAGUGGAUCCCCCGGCGCCCGGCGGCUCGAGCCCGGGUAAGUGUAUAUAGUCUGCAUGCCGCCGGGCGCCAUGCCUGCAGGUCGACUCUAGAAAACAUG”, the binding signal with PUM1 PUF domain R4-GRG is 2.09 log2 enrichment (interaction score).

“GGCUAGAACUAGUGGAUCCCCCGGCGCCCGGCGGCUCGAGCCCGGGUAAGUGUAAAUAGUCUGCAUGCCGCCGGGCGCCAUGCCUGCAGGUCGACUCUAGAAAACAUG”: the binding signal with PUM1 PUF domain R3-PWG was 4.24 log2 enrichment (interaction score); with PUM1 PUF domain R8-NFV, 3.02 log2 enrichment (interaction score); in the assay with PUM1 PUF domain R3-TRA, 3.6 log2 enrichment (interaction score); in the assay with PUM1 PUF domain R3-AWG, 3.6 log2 enrichment (interaction score); with PUM1 PUF domain R4-GRG, 5.19 log2 enrichment (interaction score); with PUM1 PUF domain R8-RFC it was 4.53 log2 enrichment (interaction score). Also, the binding signal with PUM1 PUF domain R6-GRQ was 3.49 log2 enrichment (interaction score); with PUM1 PUF domain R6-AYM it was 4.27 log2 enrichment (interaction score); with PUM1 PUF domain R8-KWH it was 4.79 log2 enrichment (interaction score); with PUM1 PUF domain R3-APM, 2.44 log2 enrichment (interaction score); in the assay with PUM1 PUF domain R4-CPN it was 3.19 log2 enrichment (interaction score); in the assay with PUM1 PUF domain R5-RRC, 2.21 log2 enrichment (interaction score). In the assay with PUM1 PUF domain R5-MGR, the binding signal was 1.08 log2 enrichment (interaction score).

With “GGCUAGAACUAGUGGAUCCCCCGGCGCCCGGCGGCUCGAGCCCGGGUAAGCGUAAAUAGUCUGCAUGCCGCCGGGCGCCAUGCCUGCAGGUCGACUCUAGAAAACAUG”, the binding signal in the assay with PUM1 PUF domain R8-RFC was 5.87 log2 enrichment (interaction score).

Consider “GGCUAGAACUAGUGGAUCCCCCGGCGCCCGGCGGCUCGAGCCCGGGUAAGUGUAAUUAGUCUGCAUGCCGCCGGGCGCCAUGCCUGCAGGUCGACUCUAGAAAACAUG”, for which the binding signal with PUM1 PUF domain R3-PWG is 2.22 log2 enrichment (interaction score); in the assay with PUM1 PUF domain R3-TRA, 0.43 log2 enrichment (interaction score); in the assay with PUM1 PUF domain R3-AWG, 0.35 log2 enrichment (interaction score); in the assay with PUM1 PUF domain R3-RAH, 3.61 log2 enrichment (interaction score).

For the sequence “GGCUAGAACUAGUGGAUCCCCCGGCGCCCGGCGGCUCGAGCCCGGGUAAGUGUCAAUAGUCUGCAUGCCGCCGGGCGCCAUGCCUGCAGGUCGACUCUAGAAAACAUG”, the binding signal was 3.9 log2 enrichment (interaction score) with PUM1 PUF domain R5-RRC and 3.14 log2 enrichment (interaction score) with PUM1 PUF domain R5-MGR.

In the case of “GGCUAGAACUAGUGGAUCCCCCGGCGCCCGGCGGCUCGAGCCCGGGUAAGUGUGAAUAGUCUGCAUGCCGCCGGGCGCCAUGCCUGCAGGUCGACUCUAGAAAACAUG”, the binding signal with PUM1 PUF domain R5-SGS was 2.71 log2 enrichment (interaction score); in the assay with PUM1 PUF domain R5-RRC, 1.37 log2 enrichment (interaction score).

Turning to “GGCUAGAACUAGUGGAUCCCCCGGCGCCCGGCGGCUCGAGCCCGGGUAAGUGUAAAUCGUCUGCAUGCCGCCGGGCGCCAUGCCUGCAGGUCGACUCUAGAAAACAUG”, the binding signal with PUM1 PUF domain R1-KYI was 4.65 log2 enrichment (interaction score); in the assay with PUM1 PUF domain R1-MYR, 3.82 log2 enrichment (interaction score).

For “GGCUAGAACUAGUGGAUCCCCCGGCGCCCGGCGGCUCGAGCCCGGGUAAGUGUACAUAGUCUGCAUGCCGCCGGGCGCCAUGCCUGCAGGUCGACUCUAGAAAACAUG”, in the assay with PUM1 PUF domain R4-GRG, the binding signal was 0.59 log2 enrichment (interaction score).

For the sequence “GGCUAGAACUAGUGGAUCCCCCGGCGCCCGGCGGCUCGAGCCCGGGUAAGUGUUAAUAGUCUGCAUGCCGCCGGGCGCCAUGCCUGCAGGUCGACUCUAGAAAACAUG”, in the assay with PUM1 PUF domain R5-RRC, the binding signal was 4.61 log2 enrichment (interaction score).

On to “GGCUAGAACUAGUGGAUCCCCCGGCGCCCGGCGGCUCGAGCCCGGGUAAGUUUAAAUAGUCUGCAUGCCGCCGGGCGCCAUGCCUGCAGGUCGACUCUAGAAAACAUG”, for which the binding signal with PUM1 PUF domain R7-LNA is 4.5 log2 enrichment (interaction score); with PUM1 PUF domain R7-GGR, 3.28 log2 enrichment (interaction score).

In the case of “GGCUAGAACUAGUGGAUCCCCCGGCGCCCGGCGGCUCGAGCCCGGGUAAGUGGAAAUAGUCUGCAUGCCGCCGGGCGCCAUGCCUGCAGGUCGACUCUAGAAAACAUG”, in the assay with PUM1 PUF domain R6-GFE, the binding signal is 5.67 log2 enrichment (interaction score).

Turning to “GGCUAGAACUAGUGGAUCCCCCGGCGCCCGGCGGCUCGAGCCCGGGUAAGUGUAAAUUGUCUGCAUGCCGCCGGGCGCCAUGCCUGCAGGUCGACUCUAGAAAACAUG”, the binding signal with PUM1 PUF domain R1-MYR is 3.58 log2 enrichment (interaction score).
